FAS TE block: inhibitors of human fatty acid synthase thioesterase domain | P49327 | recombinant FAS-TE, OMFH fluorogenic substrate, fluorescence endpoint | inhibition, % at 15 µM | hit rate 0.67% among 360,000;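 active = compounds whose normalised, plate-corrected inhibition of enzyme fluorescence in the single-dose primary screen is 50% or more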;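 also: 0% = DMSO with enzyme and 100% = substrate without enzyme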
Cardio protect: modulators protecting cardiomyocytes from myocardial damage. hit rate 0.63% among 360,000. H9c2 cardiomyocytes, H2O2 injury protection, ATPLite, 2 h. protection from H2O2 cell death, % at 20 µM;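 active = compounds giving at least 50% protection of heart cells from peroxide-induced death in the single-dose screen, raw or plate-pattern-corrected value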;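 also: 0% = DMSO wells with peroxide and 100% = DMSO wells without peroxide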
PLCb3 inh: blocks human PLC-beta3 enzyme activity; hit rate 0.18% among 370,000; inhibition, % at 12.2 µM; Purified PLC-beta3, fluorogenic substrate, fluorescence; Q01970; in the data active = inhibition above about 11%;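 also: 0% = median of compound wells on plate and 100% = full blocker control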
PLCg1 inh: PLC-gamma1 (human) inhibition, primary screen. P19174. purified PLC-gamma1, fluorogenic substrate, fluorescence. inhibition, % at 12.2 µM. hit rate 0.84% among 370,000
PLCgamma1 ctr: PLC-gamma1 inhibition, counter-screen for PLC-beta3 hits; shares compounds with PLCg1 inh; purified PLC-gamma1, fluorogenic substrate, fluorescence; inhibition, % at 12.3 µM; hit rate 3.1% among 3,300
PLCb3 confirm: human PLC-beta3 inhibition, confirmation. AID 743261. hit rate 1% among 3,300. shares compounds with PLCg1 inh. inhibition, % at 12.3 µM. purified PLC-beta3, fluorogenic substrate fluorescence; in the data active = inhibition above about 11%
An asterisk follows results filed as active; / = no result given. Hits are enriched below; roughly 2.2% of the tested compounds scored in any of these assays. Rule as the data show it, unless noted: active = inhibition above about 9.5%; inactive = the rest.

SMILES	FAS TE block	Cardio protect	PLCb3 inh	PLCg1 inh	PLCgamma1 ctr	PLCb3 confirm
O=C(NCC(c1ccco1)N1CCCC1)c1cc2ccccc2s1 (stereo unspecified)	-2.1	3.7	3.2	-1.3	/	/
c1ccc(Cn2ncc3c(N4CCN(c5ccccc5)CC4)ncnc32)cc1	12.3	-5.0	0.6	10.8*	-5.8	-4.6
O=C(COc1ccc(S(=O)(=O)N2CCOCC2)cc1)NC1CC1	-2.0	3.0	1.6	10.1*	0.5	3.0
O=C(NC(=S)Nc1ccccc1[N+](=O)[O-])c1ccco1	0.3	-3.5	-1.1	0.5	/	/
CC(C)CNC(=O)C1CCN(Cc2ccc(OCc3ccccc3)cc2)CC1	-12.1	-1.2	1.1	11.8*	-6.7	1.8
O=C(CCCn1c(SCC(=O)NC2CCCCC2)nc2ccccc2c1=O)NCC1CCCO1 (stereo unspecified)	-3.1	12.0	-1.1	0.3	/	/
COc1cc2oc(=O)cc(CN3CCCCCCC3)c2cc1Cl	15.2	-0.5	-153.6	-115.6	/	/
COc1cc(C2CC(=O)Nc3cc(C)c(C)cc32)cc(OC)c1OC (stereo unspecified)	-8.7	2.1	2.4	0.0	/	/
O=C(COc1ncnc2cc([N+](=O)[O-])ccc12)NCCc1ccc(Cl)cc1	28.6	-6.0	-23.1	-3.4	/	/
c1ccc2oc(SCc3cn4ccsc4n3)nc2c1	-7.8	-2.1	9.2	9.5*	-0.9	-0.6
CCCC(=O)NC(c1ccco1)c1cc([N+](=O)[O-])c2cccnc2c1O (stereo unspecified)	1.0	55.0*	4.1	14.4*	0.2	-3.8
CCOC(=O)N1CCN(C(=O)C[C@H]2C(=O)N(Cc3ccc(OC)cc3)C3=CCCC[C@@]32C(=O)OCC)CC1	/	/	2.1	11.2*	-7.3	-2.1
Cc1occc1-c1nnc(SCC(=O)Nc2ccccc2)n1C	-4.9	-1.5	15.2*	4.9	-5.1	-0.6
COc1ccc(C(=O)Nc2nnc(C)s2)cc1S(=O)(=O)N1CCOCC1	-6.8	1.7	-8.0	11.9*	-8.1	-3.5
O=Cc1coc([B-](F)(F)F)c1	/	/	2.3	4.6	/	/
O=C(NCCNC(=O)c1cc(OCC(F)(F)F)ccc1OCC(F)(F)F)Nc1ccc(OC(F)(F)F)cc1	16.9	-13.6	-2.1	11.9*	-6.8	-2.7
N/C(=N\OC(=O)c1ccc2c(c1)OCO2)c1ccncc1	-1.6	-12.7	-5.4	12.7*	-3.6	-2.5
Cc1cc(NC(=O)CCCC(=O)O)nc(C)n1	-11.2	-5.6	5.4	10.5*	-1.9	-0.8
Cc1cc2oc(C(=O)Nc3nonc3C)c(C)c2cc1C	1.9	-6.6	-10.9	9.6*	-13.2	-13.0
Cc1ccc(CN[C@@H]2CC[C@@]34CCCN3C(=O)CCC[C@H]4C2)o1	/	/	-0.1	-1.9	/	/
O=C(O)C[C@H]1c2cc(F)ccc2S(=O)(=O)N1C1CCCC1	-7.7	11.6	1.1	10.1*	6.1	5.2
Cc1ccc(C)c(SCC(=O)N(C)CC(=O)Nc2ccc(N3CCOCC3)cc2)c1	-1.3	1.8	-8.6	-0.9	/	/
O=C(CN1C(=O)NC2(CCCc3ccccc32)C1=O)c1ccccc1F (stereo unspecified)	4.7	-6.7	-1.4	-0.5	/	/
CCCc1n[nH]c2c1C(=O)CC(C)(C)C2	-5.4	10.9	7.9	11.2*	-2.8	-1.2
Nc1ccc([N+](=O)[O-])cc1C(=O)NNC(=O)c1ccco1	-2.4	13.3	3.0	9.7*	6.6	7.4
SMILES	FAS TE block	Cardio protect	PLCb3 inh	PLCg1 inh	PLCgamma1 ctr	PLCb3 confirm
O=C(NCCNC(=O)c1cc(OCC(F)(F)F)ccc1OCC(F)(F)F)Nc1ccc(Cl)cc1	/	/	4.9	3.9	/	/
CN(C(=O)COc1ccccc1C(=O)NCCOc1ccccc1)c1ccccc1	18.3	-14.1	16.9*	15.1*	6.0	11.6*
CNCCC=C1c2ccccc2CCc2ccccc21	1.4	24.1	0.4	11.7*	-4.7	-10.6
O=C(C1CCCN(S(=O)(=O)c2cccc3ccccc23)C1)N1CCN(Cc2ccccc2)CC1 (stereo unspecified)	/	/	0.5	4.1	/	/
O=C1C=C(NCCc2cc(Br)c(O)c(Br)c2)C(=O)c2ncccc21	41.5	-19.6	5.7	11.7*	6.7	1.2
CCCCCC/C=N/Nc1nnc(Cc2ccc(OC)c(OC)c2)c(=O)[nH]1	-4.5	-3.5	-13.3	0.5	/	/
CCCCCCCCN1C(=O)[C@@H](CC(=O)NCC2CCCCC2)C[C@@]2(C(=O)OC)C1=C[C@H](C(C)C)O[C@@H]2C1CC1	/	/	6.0	2.9	/	/
CC(=O)N(C)c1ccc(N=Nc2c(C)[nH]n(C(N)=S)c2=O)cc1	-6.9	-11.3	4.8	1.6	/	/
N#Cc1cc(-c2ccccc2)nnc1Oc1ccccc1	3.7	-0.9	-1.6	12.7*	-7.2	-3.6
Nc1nc2c(ncn2[C@@H]2O[C@H](CNCc3ccc(F)c(N4CCOCC4)c3)[C@@H](O)[C@H]2O)c(=O)[nH]1	-5.5	3.6	3.5	-2.6	/	/
O=C(C1CCCN1S(=O)(=O)c1ccc(Cl)s1)N1CCc2ccccc2C1 (stereo unspecified)	/	/	-0.1	-0.7	/	/
CCOC(=O)C1(C#N)C(=O)CSC1=Nc1ccccc1Cl (stereo unspecified)	-7.3	1.7	-28.7	-21.7	/	/
CSc1nc(C)c(Cc2ccccc2)c(=O)[nH]1	-2.6	8.9	-0.4	10.9*	-10.7	-2.9
Cc1ccc2nc(SCC(=O)N3N=C(c4cccs4)CC3c3ccc(F)cc3)nc(=O)n2c1 (stereo unspecified)	41.9	20.9	-0.5	-1.2	/	/
Cn1c(SCc2ccccc2Cl)nc(C(F)(F)F)cc1=O	30.4	-5.7	2.0	-2.1	/	/
O=C(O/N=C1\CCCc2ccccc21)c1cccc(Cl)c1	25.6	-15.3	11.1*	9.6*	-4.4	-1.8
Clc1ccccc1COc1ccc(/C=N/n2cnnc2)cc1	-7.9	-7.6	3.6	1.0	/	/
O=c1oc2ccccc2c(O)c1C=NCc1ccccn1	-6.8	4.4	9.0	12.4*	0.6	0.6
Nc1ccc(O)c([N+](=O)[O-])c1	1.5	-0.9	6.9	21.1*	19.2*	1.4
O=C(C(=O)N1CCC(CNS(=O)(=O)c2ccc(F)cc2)CC1)c1cc2ccccc2o1	/	/	2.6	1.3	/	/
O=C(CC1SCCNC1=O)Nc1cccc(Cl)c1 (stereo unspecified)	-11.1	-4.1	-1.7	-2.0	/	/
CCCN(CC1CC1)S(=O)(=O)c1ccc(S(N)(=O)=O)cc1	-2.5	3.7	-3.5	11.9*	-4.3	-6.1
CCOc1ccc(C(=O)Nc2cccc(C(=O)O)c2)cc1Cl	-1.6	-15.0	0.3	5.2	/	/
CCCOc1ccc(/C=C2\SC(N)=NC2=O)cc1OC	-5.9	-2.7	-33.5	-28.3	/	/
COc1ccc(CNCCC(c2ccccc2)c2ccc(OC(C)C)cc2)cc1OC (stereo unspecified)	-8.8	-19.9	6.8	10.5*	1.5	4.5
Cc1onc(-c2ccccc2)c1C(N)=O	-1.3	6.6	-3.2	-1.1	/	/
NC(=O)C1=CN([C@@H]2O[C@H](COP(=O)(O)OP(=O)(O)OC[C@H]3O[C@@H](n4cnc5c(N)ncnc54)[C@H](O)[C@@H]3O)[C@@H](O)[C@H]2O)C=CC1	/	/	-10.6	29.2*	32.0*	-18.3

High-throughput results deposited in PubChem by several laboratories.
